In the library only some 4% were active in any assay of this set; here they are far more common.
PAX8 inh HTS: inhibitors of PAX8-driven TPO luciferase reporter, primary screen, RMG-I cells, single concentration | 360,000 tested, 1.2% active | SteadyGlo, 24 h | AID 652154, 2013 | inhibition, % at 12.6 µM;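 active means mean replicate inhibition at least 60% with every replicate also reaching 60%; inconclusive means only one of the two criteria is met; inactive means mean below 60% and not all replicates reaching 60%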;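 further: luciferase light reporting Pax8 driven TPO promoter activity; plate controls were median of neutral control wells for no effect and mitoxantrone controls for full effect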
Shn3 3UTR inh: reduction of Shn3 3'UTR firefly luciferase signal, primary screen, Schnurri-3 inhibitor project, cell-based, Clone20 osteoblasts, set 2. 360,000 tested, 0.52% active. AID 588674, 2011. Clone20 osteoblast Shn3 3'UTR firefly luciferase, 24 h. inhibition, % at 12.5 µM;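 active means mean inhibition of at least 75% with every replicate also reaching 75%; inconclusive means mean inhibition at least 75% but some replicate below; inactive means mean inhibition below 75%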;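 further: 0% = median of neutral control wells and 100% = pilot-screen positive control compound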
Beta cell apopt: inhibitors of cytokine-induced beta cell apoptosis, primary screen, luminescence; 300,000 tested, 0.8% active; AID 435005, 2010; INS-1E cytokine-induced death, ATP luminescence, 48 h; percent of positive-control rescue, neutral wells zero; protection from apoptosis, % (test concentration not listed);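 active means Every replicate reaches about 75%, or at least half do and their mean reaches it too, limit read from the data; inconclusive means At least half of replicates reach the limit but their mean does not; inactive means Under half of replicates reach the limit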;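 further: 0% = cytokine-treated negative control wells and 100% = positive control rescue; higher means more ATP so stronger rescue from cytokine killing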
CSC inhib: cancer stem cell viability inhibitors, primary screen, luminescence; cancer stem cell-like cells viability; 300,000 tested, 1.1% active; AID 2717, 2010; inhibition, % at 7.5 µM; in the data active means inhibition above about 75%; inconclusive means no clear call, values can overlap the other calls; tested in HMLE shEcad cells
Mdm2 MdmX PPI: inhibitors of human Mdm2-MdmX association, primary screen, cell-based, luminescence, split luciferase, SaOS-2, uHTS; 330,000 tested, 3% active; inhibition, % at 8 µM; Protein Mdm4 (Homo sapiens) + E3 ubiquitin-protein ligase Mdm2 (Homo sapiens), …; SaOS-2 split-luciferase Mdm2/MdmX complementation;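 active means inhibition of at least 50% at 8 µM in the primary screen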
Target sequence (O15151 whole entry, looked up): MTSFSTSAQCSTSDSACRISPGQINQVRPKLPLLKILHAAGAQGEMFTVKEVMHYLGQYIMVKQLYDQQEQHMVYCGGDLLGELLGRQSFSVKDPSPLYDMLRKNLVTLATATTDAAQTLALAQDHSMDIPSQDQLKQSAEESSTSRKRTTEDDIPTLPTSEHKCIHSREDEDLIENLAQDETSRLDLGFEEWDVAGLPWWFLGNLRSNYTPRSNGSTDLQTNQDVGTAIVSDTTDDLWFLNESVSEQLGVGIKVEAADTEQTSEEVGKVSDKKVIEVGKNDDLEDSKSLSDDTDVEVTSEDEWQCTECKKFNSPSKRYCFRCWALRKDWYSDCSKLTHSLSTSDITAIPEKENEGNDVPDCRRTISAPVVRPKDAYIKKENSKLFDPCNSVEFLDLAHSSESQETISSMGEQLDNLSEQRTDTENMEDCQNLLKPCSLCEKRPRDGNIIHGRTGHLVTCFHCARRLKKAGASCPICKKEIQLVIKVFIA
Target sequence (Q00987 whole entry, looked up): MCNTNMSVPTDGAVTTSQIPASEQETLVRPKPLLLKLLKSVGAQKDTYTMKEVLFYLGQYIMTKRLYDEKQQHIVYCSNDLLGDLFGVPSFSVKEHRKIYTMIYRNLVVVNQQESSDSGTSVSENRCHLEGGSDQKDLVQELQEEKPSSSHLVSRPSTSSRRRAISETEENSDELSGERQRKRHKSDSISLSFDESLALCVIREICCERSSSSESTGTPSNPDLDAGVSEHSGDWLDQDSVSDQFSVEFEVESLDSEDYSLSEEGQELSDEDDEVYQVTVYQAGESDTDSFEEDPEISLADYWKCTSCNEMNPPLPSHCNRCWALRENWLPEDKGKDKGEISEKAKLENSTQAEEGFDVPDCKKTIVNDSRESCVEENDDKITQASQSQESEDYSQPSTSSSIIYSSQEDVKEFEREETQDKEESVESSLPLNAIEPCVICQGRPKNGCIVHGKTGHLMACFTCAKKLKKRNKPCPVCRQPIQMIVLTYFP
Gli-Sufu antag: Gli-Sufu pathway antagonists, primary screen, luciferase luminescence, Sufu-KO-LIGHT cells, uHTS; AID 588413, 2011; 340,000 tested, 0.74% active; inhibition, % at 5 µM; Sufu-KO-LIGHT fibroblasts, Gli luciferase reporter luminescence;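 active means inhibition above about 55%, limit read from the data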;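 further: 0% = DMSO-treated cells and 100% = wells with medium but no cells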
Mdm2-MdmX conf: Mdm2-MdmX complex disruptors, retested hits, confirmation, luminescence, single concentration; inhibition, % at 8 µM; AID 489028, 2010; Mdm2-MdmX binding, luminescent assay; shares compounds with Mdm2 MdmX PPI; 10,000 tested, 55% active; in the data active means inhibition above about 40%
Full FLuc ctr: full-length luciferase signal inhibition, confirmation, counter-screen for Mdm2/MdmX interaction inhibitor project, cell-based, single concentration, SaOS-2. inhibition, % at 8 µM. 6,200 tested, 77% active. SaOS-2 full-length luciferase counterscreen, luminescence. shares compounds with Mdm2 MdmX PPI;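 active means mean inhibition at 8 µM reaching about 37%, which flags the compound as non-specific, limit read from the data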;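 further: p53-null SaOS-2 cells with luciferase driven by a doxycycline-inducible promoter; compound on cells about two nights before reading with doxycycline added after day one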
The depositor's hits bear a star; ? = inconclusive; . = not tested or not shown.

SMILES | PAX8 inh HTS | Shn3 3UTR inh | Beta cell apopt | CSC inhib | Mdm2 MdmX PPI | Gli-Sufu antag | Mdm2-MdmX conf | Full FLuc ctr
C[C@@H]1CN([C@@H](C)CO)C(=O)Cc2cc(NC(=O)c3ccncc3)ccc2O[C@H]1CN(C)Cc1ccc2c(c1)OCO2 | 3.7 | . | . | . | . | . | . | .
CCOc1ccc(N(C)S(=O)(=O)c2ccc(-c3cc(C)no3)s2)cc1 | 23.9 | 13.2 | 14.9 | 62.0 | 61.0* | 33.8 | 52.8* | 83.6*
Cc1nn(-c2ccc(F)cc2)c2nc(N)c(C#N)c(-c3cccs3)c12 | 32.3 | 3.7 | 25.0 | 58.9 | 41.2 | 18.3 | . | .
O=[N+]([O-])c1ccc(-c2cn3nc(-c4ccccc4)c(-c4ccccc4)nc3n2)cc1 | 3.5 | . | 1.1 | -1.0 | 5.3 | 10.9 | . | .
COc1ccc(-c2ccc([C@H]3[C@H](C#N)N(C(=O)C4CCC4)[C@H]3CO)cc2)cc1 | 14.8 | . | . | . | . | . | . | .
O=C(NCC1CCCO1)c1ccc2c(=O)n(Cc3cccc(Br)c3)c(=S)[nH]c2c1 (stereo not given) | -6.1 | 31.3 | 20.2 | 22.5 | 58.1* | 7.8 | 30.1 | .
COCC(=O)N(C[C@H]1N[C@H](CO)[C@H]1c1ccc(C2=CCCC2)cc1)C(C)C | 1.5 | . | . | . | . | . | . | .
O=C(Nc1ccc(O)c2c(=O)cc(-c3cccc(Cl)c3)oc12)c1ccccc1Cl | 32.2 | -46.1 | . | -3.0 | 91.5* | -0.3 | 2.2 | .
CN1C(=O)c2cc(NC(=O)Cc3cccs3)ccc2OC[C@@H]2O[C@@H](CC(=O)NCC3CCCCC3)CC[C@H]21 | -15.6 | . | . | . | . | . | . | .
C=CC(=O)Nc1ccc(CN2C(=O)N(c3c(Cl)c(OC)cc(OC)c3Cl)Cc3cnc(NCCCCN(CC)CC)nc32)cc1 | . | 49.9 | 3.1 | . | 70.9* | 9.7 | 45.4* | 55.0*
COCc1cn(CC[C@H]2CC[C@@H](NC(=O)Nc3ccc4c(c3)OCO4)[C@H](CO)O2)nn1 | -7.0 | . | . | . | . | . | . | .
N#Cc1c(N)nc(SCC(=O)NCCc2ccccc2)c(C#N)c1-c1cccs1 | . | 3.7 | -2.5 | 5.7 | 63.0* | 3.0 | 15.3 | .
O=[N+]([O-])c1cc(-c2ncccn2)c([N+](=O)[O-])s1 | 9.2 | 4.6 | -5.1 | ? | 93.2* | 21.6 | 42.2* | 11.8
Cc1nn(C(C)(C)C)c(C)c1/C=N/OC(=O)Nc1ccc(Cl)cc1 | 79.3* | . | -2.9 | 12.8 | 95.5* | 91.8* | 93.5* | 56.5*
Cc1ccc(C)c(NC(=O)/C(C#N)=C/c2cn(CC(=O)NCc3ccco3)c3ccccc23)c1 | 20.0 | 57.1 | 95.5* | 82.0* | 91.6* | 3.8 | 77.8* | 89.2*
COc1ccc(-c2csc3ncnc(N4CCN(c5ccccc5OC)CC4)c23)cc1 | 13.6 | -18.7 | 18.1 | 21.6 | 20.5 | -3.7 | . | .
CCCCCc1cc(=O)oc2c(C(CCN3CCCC3)c3ccc(N(C)C)cc3)c(OC)cc(OC)c12 (stereo not given) | 19.7 | -28.3 | 7.6 | 16.8 | 96.8* | 20.1 | 39.2 | 53.1*
CCOC(=O)c1cnc(SC)nc1Sc1ccccc1Cl | . | -2.3 | . | -6.2 | 10.7 | 0.0 | . | .
O=C(CCl)c1cc2c3c(c1)CC(=O)N3CCC2 | -20.5 | 8.2 | . | -5.3 | 77.0* | 5.9 | 55.8* | 12.1
COc1ccc(-c2cn(CC[C@H]3CC[C@H](NC(=O)Cc4ccccn4)[C@H](CO)O3)nn2)cc1 | 54.9 | . | . | . | . | . | . | .
CN(C[C@H]1N[C@@H](CO)[C@@H]1c1ccccc1)C(=O)c1ccccn1 | -19.1 | . | . | . | . | . | . | .
COc1ccc(S(=O)(=O)Nc2ccccc2C(=O)Nc2nc(-c3ccc(F)cc3)cs2)cc1OC | . | -0.6 | 45.5 | -10.5 | 74.2* | 16.1 | 66.2* | 62.6*
C[C@@H]1CCCCO[C@@H](CN(C)S(C)(=O)=O)[C@@H](C)CN([C@H](C)CO)C(=O)c2cc(NC(=O)c3ccncc3)ccc2O1 | -9.2 | . | . | . | . | . | . | .

Source: PubChem (several laboratories)
